Results published in PubChem BioAssay AID2551 (National Center for Advancing Translational Sciences (NCATS), 2010).
Hit rate of the full screen: of about 310,000 compounds, about 17,000 (5.5%) were called active. About 11% were inconclusive and are not listed. The call rests on the fitted dose curve; in most records, active means well fitted inhibition curve with a large enough effect; inconclusive means small, poorly fitted or top-dose-only effect, or effect the other way; inactive means no such curve, though single readings can be large or run the other way. This excerpt belongs to a sample that is enriched for actives.

Biological target: Nuclear receptor ROR-gamma (Mus musculus) (UniProt P51450)
Sequence (P51450 whole entry, looked up): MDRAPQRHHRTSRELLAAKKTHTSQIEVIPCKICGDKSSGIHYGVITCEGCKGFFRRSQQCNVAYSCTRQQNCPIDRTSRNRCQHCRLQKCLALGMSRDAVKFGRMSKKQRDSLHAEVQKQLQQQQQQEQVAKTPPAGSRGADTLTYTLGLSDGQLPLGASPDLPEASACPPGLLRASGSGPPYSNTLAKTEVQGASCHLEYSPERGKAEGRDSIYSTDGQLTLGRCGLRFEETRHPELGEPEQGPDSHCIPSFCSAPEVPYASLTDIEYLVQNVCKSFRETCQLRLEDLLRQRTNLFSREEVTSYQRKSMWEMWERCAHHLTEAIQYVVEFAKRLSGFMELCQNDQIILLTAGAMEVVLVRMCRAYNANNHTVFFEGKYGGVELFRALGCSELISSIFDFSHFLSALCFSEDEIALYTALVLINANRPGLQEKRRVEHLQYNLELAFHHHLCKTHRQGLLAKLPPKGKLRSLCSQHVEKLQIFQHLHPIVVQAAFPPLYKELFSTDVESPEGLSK
Experiment: qHTS for inhibitors of ROR gamma transcriptional activity; further: nearly all actives have a fitted effect of over 60% in size
Conditions: Drosophila S2 Gal4-RORgamma UAS-luciferase reporter, 20 h; series mostly up to 53.6 µM; activity change, negative = inhibition: at the top concentration
Summary of the method: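 Luminescence from a UAS-regulated Photinus luciferase reporter in stably transfected Drosophila Schneider cells is measured; decreased signal marks ROR gamma inhibition. Fusion expression is induced by 700 uM copper sulfate for 20 hr.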
On the % scale 0 is the no-effect control and ±100 the full control effect; potency means the concentration at half of the fitted maximal effect.

| SMILES | activity change, negative = inhibition | Potency |
| --- | --- | --- |
| CC(NC(=S)Nc1ccc(OC(F)F)cc1)c1ccc(F)cc1 (stereo not drawn) |  | 3.16 µM (active) |
| C/[N+]([O-])=C\c1ccc([N+](=O)[O-])o1 |  | 11.2 µM (active) |
| OCCN1CCN(c2nnc(-c3ccccc3)c3ccccc23)CC1 | -1.93% (inactive) |  |
| COc1cc(CC(=O)N2CCC(n3nccc3NC(=O)C3CC3)CC2)cc(OC)c1OC | -6.83% (inactive) |  |
| COc1cc(Br)c(-c2sc(Nc3ccccc3)n[n+]2-c2ccccc2)cc1OC |  | 11.2 µM (active) |
| COC(=O)N/N=C/c1ccc(/C=N/NC(=O)OC)cc1 | 9.4% (inactive) |  |
| S=C(NCCc1ccccc1)Nc1ccccc1 |  | 3.16 µM (active) |
| COc1ccc(CCNC(=O)CSCc2ccc(Br)cc2)cc1OC | 38.4% (inactive) |  |
| Cc1ccc(N/C=C/C(=O)c2ccccc2)cc1C |  | 0.282 µM (active) |
| Cc1cccc(Br)c1 | -4.15% (inactive) |  |
| CC(=O)Nc1cccc([N+](=O)[O-])c1 | -1.22% (inactive) |  |
| CCN(C(=O)CN1C(=O)/C(=C/c2ccc(F)cc2)SC1=S)C1CCS(=O)(=O)C1 (stereo not drawn) | -12.7% (inactive) |  |
| O=C(C1CC1)N1N=C(c2ccc(Br)cc2)CC1(O)C(F)(F)F (stereo not drawn) | -5.41% (inactive) |  |
| Cc1cc(C)c2c(Cn3ccnc3)cc(=O)oc2c1 | 2% (inactive) |  |
| OC(COc1ccc(F)cc1Cl)CN1CCc2ccccc2C1 (stereo not drawn) | 0.765% (inactive) |  |
| CC(=O)Nc1ccc(S(=O)(=O)N(C)c2nc3ccccc3nc2Cl)cc1 | 44% (inactive) |  |
| CC1CCC(NC(=O)CN(C)S(=O)(=O)c2ccc3c(c2)c(=O)n(C)c(=O)n3C)CC1 (stereo not drawn) | -4.79% (inactive) |  |
| CC(C)CC(=O)N1CCN(Cc2cccc(Cl)c2)CC1 | -20.8% (inactive) |  |
| COc1ccc(/C=N/Nc2nc3ccccc3o2)cc1OC | -33.2% (inactive) |  |
| O=C(NCc1cc(F)cc(C(F)(F)F)c1)C1CCC(=O)N(C2CCCC2)C1 (stereo not drawn) | 38.2% (inactive) |  |
| CC(C)C(C)NC(=O)COc1nc2ccccc2nc1N(C)C1CCCCC1 (stereo not drawn) | 27.3% (inactive) |  |
| Cc1cc(C)nc(N/N=C/c2ccncc2)n1 | -20.5% (inactive) |  |

| SMILES | activity change, negative = inhibition | Potency |
| --- | --- | --- |
| O=C(Nc1nnc(C2=COCCO2)o1)c1ccc([N+](=O)[O-])s1 |  | 2.82 µM (active) |
| COc1cc(NC(=O)CCS(=O)(=O)c2ccc3c(c2)oc(=O)n3C)cc(OC)c1 | 10.4% (inactive) |  |
| O=C1/C(=C/c2ccc3c(c2)OCO3)CCC/C1=C\c1ccc2c(c1)OCO2 |  | 11.2 µM (active) |
| CC(=O)Oc1ccc2c(=O)oc(-c3ccc([N+](=O)[O-])cc3)nc2c1 | -18.3% (inactive) |  |
| Cc1ccc(C)c(OCCC(=O)OCC(=O)N2CCN(c3ccccc3)CC2)c1 | 22.2% (inactive) |  |
| O=C1CSC(=S)N1/N=C/c1ccc(O)c([N+](=O)[O-])c1 |  | 8.91 µM (active) |
| Cc1ccc2c(=O)cc(C(=O)NCCc3ccc(S(N)(=O)=O)cc3)oc2c1C | -29% (inactive) |  |
| C[n+]1ccc(C(=O)NCc2ccccc2)cc1 | -17.6% (inactive) |  |
| C=C(C)CNC(=S)/N=c1\scc(C)n1CC |  | 7.94 µM (active) |
| CN(CCC1CCOCC1)C(=O)CC1C(=O)NCCN1Cc1cccc(F)c1 (stereo not drawn) | 5.46% (inactive) |  |
| O=C(CS(=O)(=O)Cc1ccccc1)NCC1CCCO1 (stereo not drawn) | 0.86% (inactive) |  |
| COc1cccc(N(CC(=O)NC2CCCCCC2)S(=O)(=O)c2ccccc2)c1 | -18.8% (inactive) |  |
| Oc1ccccc1-c1cc(-c2ccc(Cl)cc2)n[nH]1 |  | 7.08 µM (active) |
| C=CCn1c(SCC(=O)NC)nnc1C12CC3CC(CC(C3)C1)C2 | -9.51% (inactive) |  |
| CCOC(=O)c1c(NC(=O)CSc2nnc(C)c(=O)[nH]2)sc2c1CCC2 | -24.2% (inactive) |  |
| CCOC(=O)c1sc2nc(C)[nH]c(=O)c2c1C | 18.3% (inactive) |  |
| O=C(CSc1nc2ccccc2o1)N/N=C/c1ccccc1C(=O)O | -6.91% (inactive) |  |
| CCn1c(-c2ccoc2C)n[nH]c1=S |  | 11.2 µM (active) |
| Cc1cccc(NC(=O)C2CCN(C(=O)NC3CCCCC3)CC2)c1 | -25.8% (inactive) |  |
| O=C(N/N=C\c1cccc(Br)c1)c1ccccc1-n1cccc1 | -2.2% (inactive) |  |
| COc1ccc2[nH]cc(/C=C(/C#N)S(=O)(=O)c3ccccc3)c2c1 |  | 7.08 µM (active) |
| Cc1cc(C2=NNC(=Nc3ccc(S(=O)(=O)N4CCOCC4)cc3)SC2)c(C)n1CC1CCCO1 (stereo not drawn) | 9.62% (inactive) |  |

| SMILES | activity change, negative = inhibition | Potency |
| --- | --- | --- |
| Brc1ccccc1/C=N/Nc1nc2ccccc2o1 |  | 2.51 µM (active) |
| Fc1ccccc1Cn1cnc(NC(=S)NCCc2ccccc2)n1 | 12.5% (inactive) |  |
| CC1CCN(C(=O)c2ccccc2NC(=O)Cc2ccccc2)CC1 | 18.3% (inactive) |  |
| Nc1cc(N)nc(SCc2cccc(F)c2)n1 | 19.2% (inactive) |  |
| COc1ccc(CC(=O)N/N=C(\C)c2ccccn2)cc1 |  | 7.08 µM (active) |
| CC(=O)N1c2ccc(S(=O)(=O)N3CCCC(C(=O)Nc4ccc(C)cc4C)C3)cc2CC1C (stereo not drawn) | 39.3% (inactive) |  |
| CCOc1ccc(CN2CCN(Cc3ccc4cc(F)ccc4n3)CC2CCO)cc1 (stereo not drawn) | -21.1% (inactive) |  |
| Cc1cccc(OCC(=O)Nc2ccccc2F)c1 | -0.216% (inactive) |  |
| COc1ccc(CCn2c(=N)c(C(=O)NCC3CCCO3)cc3c(=O)n4cccc(C)c4nc32)cc1OC (stereo not drawn) | -28% (inactive) |  |
| CC1=C(C(N)=O)C(c2ccc(F)cc2)n2nc(CCCO)nc2N1 (stereo not drawn) | -6.31% (inactive) |  |
| CCOC(=O)C1Cn2c(nc3c(c2=O)C(C)(CC)Cc2ccccc2-3)S1 (stereo not drawn) | 4.88% (inactive) |  |
| CCOC(=O)COc1cc(O)c2c(=O)cc(-c3ccccc3)oc2c1 | -12% (inactive) |  |
| c1ccc(-c2cc(N3CCCCC3)c3ccccc3n2)cc1 |  | 14.1 µM (active) |
| Cc1ccc(Cn2c(=N)c(S(=O)(=O)c3ccc(C)cc3)cc3c(=O)n4ccccc4nc32)cc1 | -23.8% (inactive) |  |
| CC(=O)c1cccc(NC(=O)CN2C(=O)c3cccnc3Oc3ccc(Cl)cc32)c1 | 10.5% (inactive) |  |
| Nc1ccccc1N | -35.5% (inactive) |  |
| CC(=O)c1ccc(OCC(O)CN2CCN(S(=O)(=O)c3cccc(Br)c3)CC2)cc1 (stereo not drawn) | 1.55% (inactive) |  |
| O=C(Nc1ccccc1)c1ccco1 | -3.1% (inactive) |  |
| COc1ccc(N2C(=O)CN=C2Nc2cccc(C)c2C)cc1OC | 5.1% (inactive) |  |
| COc1ccccc1N=Cc1c(O)c2ccccc2oc1=O | -38.7% (inactive) |  |
| O=C(NCC(=O)N1CCC2(CC1)NCCc1[nH]cnc12)c1ccc(Br)cc1 | -10.7% (inactive) |  |
| O=C(CNC(=O)OCc1ccccc1)NC1CCCCNC1=O (stereo not drawn) | -1.73% (inactive) |  |

| SMILES | activity change, negative = inhibition | Potency |
| --- | --- | --- |
| COc1ccccc1S(=O)(=O)c1c(C)cc(C)[nH]c1=O | -1.83% (inactive) |  |
| O=C(O)c1ccc2c(c1)C(=O)N(NC(=O)c1ccc(O)cc1)C2=O |  | 11.2 µM (active) |
| Cc1cccc(NC(=O)NC2(C)CCS(=O)(=O)C2)c1 (stereo not drawn) | -32.9% (inactive) |  |
| Cc1ccc2c(c1)c1ncn(Cc3ccc(F)cc3)c(=O)c1n2C | -40.6% (inactive) |  |
| CCC(CCC(C)C1CCC2C3CC=C4CC(O)CC[C@@]4(C)C3CC[C@@]12C)C(C)C (stereo partly drawn) | 9.47% (inactive) |  |
| Cn1cccc1/C=N/NC(=O)c1ccc(OC(F)(F)C(F)F)cc1 |  | 2 µM (active) |
| Clc1ccc2nc(-c3ccccc3)nc(C(Cl)Cl)c2c1 | 26.6% (inactive) |  |
| CCCCN(CC)C(=O)C1CCCN(S(=O)(=O)c2cccc3nsnc23)C1 (stereo not drawn) | 3.5% (inactive) |  |
| COc1ccccc1OC(C)C(=O)Nc1ccc(S(=O)(=O)Nc2nccs2)cc1 (stereo not drawn) | 18.7% (inactive) |  |
| Cc1nonc1NC(=O)c1oc2ccccc2c1C | -0.26% (inactive) |  |
| Fc1ccc(-c2ccc(NCCN3CCOCC3)nn2)cc1 | 20% (inactive) |  |
| Cn1nccc1NC(=O)Nc1ccc(OC(F)(F)F)cc1 | 15.9% (inactive) |  |
| Cc1ccccc1NC(=O)C1CCN(C(=O)NC2CCCCC2)CC1 | -26.7% (inactive) |  |
| CN(C)C(=O)c1cc(Br)ccc1Cl | 5.62% (inactive) |  |
| O=C(COc1ccc(-n2cnnn2)cc1)Nc1ccccc1Cl | -8.26% (inactive) |  |
| O=C(CSc1nc(C2CC2)nc2ccccc12)Nc1cccc(O)c1 | 15.2% (inactive) |  |
| Cc1ccc(CN(C)Cc2cc(=O)oc3cc(C)c(Cl)cc23)cc1 | -12.8% (inactive) |  |
| O=C(CN1CCN(Cc2ccccc2)CC1)Nc1ccc(F)c(F)c1 | -18.2% (inactive) |  |
| COc1ccc(OC)c(CNC(=O)Cn2nc(C)c3c(C)n(-c4ccc(C)cc4)nc3c2=O)c1 | 33.3% (inactive) |  |
| Cc1ccc(CN(CC(=O)NCC2CCCO2)S(=O)(=O)c2ccc(C)cc2)cc1 (stereo not drawn) | -3.1% (inactive) |  |
| Cc1cccc(-c2nnc(SCC(=O)O)n2Cc2ccccc2)c1 | 4.58% (inactive) |  |
| O=C(NC1CCCC1)C(c1ccc(Cl)cc1)N(C(=O)c1csnn1)C1CC1 (stereo not drawn) | 0.541% (inactive) |  |

| SMILES | activity change, negative = inhibition | Potency |
| --- | --- | --- |
| COc1ccc(C(=O)NC(=S)Nc2ccc(Cl)cn2)cc1OC |  | 7.94 µM (active) |
| COC(=O)c1c(C)[nH]c(C(=O)NCCc2ccc(S(N)(=O)=O)cc2)c1C | 24.7% (inactive) |  |
| COCn1c(COc2ccccc2)nc2ccccc21 | -18.9% (inactive) |  |
| Nc1nnn(CC(=O)N/N=C/c2ccccc2)n1 | 4.37% (inactive) |  |
| CN(C)c1ccc(/C=C/C(=O)c2ccc(C(C)(C)C)cc2)cc1[N+](=O)[O-] | -0.484% (inactive) |  |
| O=[N+]([O-])c1ccccc1/C=N/n1c(COc2ccccc2)n[nH]c1=S | -17.4% (inactive) |  |
| COc1ccccc1C1CCN(C(=S)Nc2ccc(Br)cc2)CC1 |  | 5.01 µM (active) |
| CC1CC(=S)Nc2ccccc2N1Cc1ccccc1 (stereo not drawn) |  | 1.41 µM (active) |
| CCCOc1ccc(Cc2c(O)nc(SC)[nH]c2=O)cc1C | 30.8% (inactive) |  |
| Cc1ccccc1N1CCN(S(=O)(=O)c2ccc3ccccc3c2)CC1 | -16.6% (inactive) |  |
| COc1ccc(OC)c(C(O)c2nc3ccccc3n2C)c1 (stereo not drawn) | 2.31% (inactive) |  |
| CC(=O)N1c2ccc(S(=O)(=O)N3CCC(C(=O)NC4CCCC(C)C4C)CC3)cc2CC1C (stereo not drawn) | -1.35% (inactive) |  |
| Cc1nn(Cc2ccccc2)c(C)c1NS(=O)(=O)c1ccccc1 | 23.2% (inactive) |  |
| CCC(C)c1ccccc1NC(=O)CN(C)CC(=O)Nc1ccccc1SC (stereo not drawn) |  | 15.8 µM (active) |
| CCCCC(O)(CCCC)C(=O)NN(C(=O)CCl)c1ccccc1 |  | 12.6 µM (active) |
| OC(c1nc2ccccc2[nH]1)C(O)C(O)C(O)c1nc2ccccc2[nH]1 (stereo not drawn) | 20.1% (inactive) |  |
| CN(CC1CCCO1)S(=O)(=O)c1ccc(C(=O)Nc2ccc(F)cc2)cc1 (stereo not drawn) | 17.2% (inactive) |  |
| Cc1ccc(OCc2n[nH]c(=S)n2-c2ccc(C)cc2)cc1 | -0.176% (inactive) |  |
| Cc1ccc(-n2ncc(C(=O)NC3CC3)c2C2CCN(C(=O)OC(C)(C)C)CC2)c(C)c1 | 0.982% (inactive) |  |
| COc1ccc(S(=O)(=O)NNC(=O)Nc2ccc(C)cc2)c(OC)c1 | -9.69% (inactive) |  |
